Assay outcomes as filed in PubChem BioAssay.
GoLoco inh red – qHTS Assay for Inhibitors of RGS12 GoLoco Motif Activity (Red Fluorophore) | Guanine nucleotide-binding protein G(i) subunit alpha-1 (Homo sapiens), P63096 | Gai1:RGS12 GoLoco peptide FP, rhodamine, 10 min | Potency, µM (doses to about 61.6 µM), hits mostly inhibitors | 230,000 compounds, 0.44% hits | AID 880, 2007; active means well fitted inhibition curve with a large enough effect, not every such curve was filed as active; inactive means no such curve, though single readings can be large or run the other way; further: nearly all actives have a fitted effect of over 30% in size
Target sequence (P63096 whole entry, looked up): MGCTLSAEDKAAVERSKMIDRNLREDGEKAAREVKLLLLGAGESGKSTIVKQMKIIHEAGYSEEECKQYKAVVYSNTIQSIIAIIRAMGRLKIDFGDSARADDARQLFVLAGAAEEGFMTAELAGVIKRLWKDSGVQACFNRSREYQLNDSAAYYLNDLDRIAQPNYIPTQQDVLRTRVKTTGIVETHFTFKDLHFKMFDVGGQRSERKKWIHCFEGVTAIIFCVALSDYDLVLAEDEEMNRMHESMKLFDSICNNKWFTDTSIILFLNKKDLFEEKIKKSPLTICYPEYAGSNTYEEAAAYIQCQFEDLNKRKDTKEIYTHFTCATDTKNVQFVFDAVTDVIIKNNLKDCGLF
Sfp inh – qHTS Assay for Inhibitors of Bacillus subtilis Sfp phosphopantetheinyl transferase (PPTase); 4'-phosphopantetheinyl transferase ffp (Bacillus subtilis), Q9F4F7; Biochemical Sfp PPTase activity, qHTS; Potency, µM, actives largely listed as inhibitors; 310,000 compounds, 3.5% hits; active means well fitted curve in the direction sought with a large enough effect; inconclusive means small, poorly fitted or top-dose-only effect, or another doubt; inactive means no such curve, though single readings can be large; an effect the other way counts as inactive or inconclusive;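 further: the enzyme is Sfp with the accession as filed and its product quenches rhodamine fluorescence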
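Buffer: 50 mM Hepes-Na pH 7.6, 10 mM MgCl2, 0.01% Nonidet P-40, 0.01% BSA. Enzyme 15 nM, pre-exposed to compound 15 min; substrates then added and fluorescence change tracked over 30 min.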
JMJD2E inh – qHTS Assay for Inhibitors of Human Jumonji Domain Containing 2E (JMJD2E) | Potency, µM (highest dose often 57.1 µM), usual class: inhibitors | JMJD2E catalytic domain, FDH-coupled NADH fluorescence (FDH is formaldehyde dehydrogenase) | 230,000 compounds, 1.6% hits | Lysine-specific demethylase 4E (Homo sapiens), B2RXH2; further: nearly all actives have a fitted effect of over 50% in size
Target sequence (B2RXH2 1-337 limits assumed): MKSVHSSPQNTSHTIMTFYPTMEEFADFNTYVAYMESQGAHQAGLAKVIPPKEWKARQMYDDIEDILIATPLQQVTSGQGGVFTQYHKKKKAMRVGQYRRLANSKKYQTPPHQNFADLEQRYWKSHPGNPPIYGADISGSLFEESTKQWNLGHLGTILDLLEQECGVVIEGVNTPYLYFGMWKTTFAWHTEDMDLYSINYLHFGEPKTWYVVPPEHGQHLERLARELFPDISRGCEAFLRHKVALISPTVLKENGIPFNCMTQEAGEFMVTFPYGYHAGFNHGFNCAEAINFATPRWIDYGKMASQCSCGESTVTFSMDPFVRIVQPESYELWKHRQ
Coupling enz – qHTS Assay for Inhibitors of Fructose-1,6-bisphosphate Aldolase from Giardia Lamblia: Coupling assay counterscreen; coupling enzyme system counterscreen, AmpLite Red fluorescence; activity change, negative = inhibition, % at 58.2 µM, hits read low; 290,000 compounds, 0.67% hits; AID 2472, 2010; in the data active means activity change below about -30%
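Coupling enzymes only (glyceraldehyde-3-phosphate) + compound, at 57.5 uM final, 10 min RT; add substrate/coupling/AmpLite Red mix, 20 min RT; fluorescence ex 525/em 598 nm. Actives flag coupling-system interference.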
NPSR antagonist – qHTS Assay for Antagonists of the Neuropeptide S Receptor: cAMP Signal Transduction; Q6W5P4; CHO-NPSR cells, cAMP TR-FRET, antagonist mode; Potency, µM (series often up to 38.3 µM), hits mostly inhibitors; 220,000 compounds, 1% hits; active means well fitted curve in the direction sought with a large enough effect; inconclusive means small, poorly fitted or top-dose-only effect, or another doubt; inactive means no such curve, though single readings can be large; an effect the other way counts as inactive or inconclusive; further: nearly all actives have a fitted effect of over 50% in size
ALDH1A1 block – qHTS Assay for Inhibitors of Aldehyde Dehydrogenase 1 (ALDH1A1); AID 1030, 2008; Potency, µM (series often up to 75.3 µM), most hits filed as inhibitors; 220,000 compounds, 7.3% hits; Purified ALDH1A1, NADH fluorescence, propionaldehyde substrate
Hits are given with their value; n = inactive; u = inconclusive; x = not tested or not shown; ! = a repeat was not active; [ ] = another dose, or the depositor's remark. Hits are enriched below; roughly 8.5% of the tested compounds scored in any of these assays. Unless noted, the call rests on the fitted dose curve; in most records, active means well fitted inhibition curve with a large enough effect (not every such curve was filed as active); inconclusive means small, poorly fitted or top-dose-only effect, or another doubt; inactive means no such curve, though single readings can be large or run the other way.

SMILES	GoLoco inh red	Sfp inh	JMJD2E inh	Coupling enz	NPSR antagonist	ALDH1A1 block
COc1ccc(C2CC(c3ccc(C)cc3)=NN2C(=O)CCC(=O)O)cc1OC (stereo not given)	x	n	x	n	x	x
Cc1ccc(C(=O)NC(=S)NCC2CCCO2)cc1Br (stereo not given)	n	n	n	n	n	8.9µM
CCCC[C@@H]1CCCO[C@@](C(=O)NCCOC)(C(F)(F)F)C1	x	n	x	n	x	x
COc1ccc(C(=O)N/N=C/c2ccc(OC)c(OS(=O)(=O)c3ccccc3)c2)cc1	n	n	n	n	n	10µM
CC(=O)N1c2ccccc2Nc2ccccc21	n	n	n	n	n	n
Cc1cc(C)cc(OCc2ccc(C(=O)NN)o2)c1	n	n	n	n	n	x
O=C(NCC(=O)N(Cc1ccccc1)C(C(=O)NC1CCCC1)c1ccco1)c1ccco1 (stereo not given)	n	n	n	n	n	u
NS(=O)(=O)c1ccc(NC(=S)NCc2ccccc2Cl)cc1	n	n	n	n	n	25.1µM
CC(C)CCNC(=O)COc1ccc2c(c1)C(=O)CC(C)(C)O2	n	n	u	n	n	u
O=C(Nc1ccc(O)c2c(=O)cc(-c3ccccc3Cl)oc12)c1ccc(Cl)c(Cl)c1	n	79.4µM!	n	n	n	x
O=C(O)/C=C/C(=O)Nc1ccc2c(c1)NC(=O)CO2	n	n	n	n	n	22µM
O=C1C=CC(=O)N1CCCCCCN1C(=O)C=CC1=O	n	3.55µM	n	n	u	0.224µM
O=C(CSc1nnc(CNc2ccccc2)o1)N1CCc2ccccc21	n	n	n	n	n	16µM
CCC(C)[C@H](NC(=O)C1CC(=O)N(c2ccc(OC)cc2)C1)C(=O)NC1CCCC1 (stereo not given in full)	x	n	x	x	x	x
O=C(Nc1ccc(S(=O)(=O)N2CCOCC2)cc1)c1ccc(Cl)cc1Cl	x	n	x	n	x	x
CCCC(C(=O)NC1CCCC1)N(Cc1ccc2c(c1)OCO2)C(=O)c1snc(C(N)=O)c1N (stereo not given)	n	n	u	n	u	13µM
COc1ccc(/C=C2\OC(=S)N(C)C2=O)cc1	n	u	n	n	n	20µM
Cc1ccc(OCC(=O)N2CCN(c3ccc([N+](=O)[O-])c(N4CCOCC4)c3)CC2)cc1	n	n	n	n	u	n
CCCCc1ccc(S(=O)(=O)NCCCN2CCCC2=O)cc1	x	n	x	n	x	x
O=C(NCc1ccco1)c1cc(-c2ccccn2)nc2ccccc12	n	n	n	n	n	n
Cc1ccn2cc(CC(=O)O)nc2c1	n	56µM	u	n	n	u
COc1cc(/C=N/N=C(N)N)ccc1OCc1ccc(Cl)cc1	n	16µM	n	n	n	n
COc1ccc(C(C(=O)NC2CCCC2)N(CCCO)C(=O)c2snc(C(N)=O)c2N)cc1 (stereo not given)	x	n	x	n	x	x
N#Cc1c(N)sc(=S)c2c1CCN(Cc1ccccc1)C2	n	3.5µM	u	-59	n	u
CC1=Nc2ccccc2N=C(NC(=O)CN2CCN(c3ccccc3)CC2)C1c1ccccc1 (stereo not given)	n	n	n	n	n	0.89µM
SMILES	GoLoco inh red	Sfp inh	JMJD2E inh	Coupling enz	NPSR antagonist	ALDH1A1 block
C=CCNC(=O)/C(=C/c1ccco1)NC(=O)c1ccc(Br)o1	n	10µM	n	n	n	u
COc1cccc2c(=O)c3cccc(N)c3[nH]c12	n	22µM	u	-56	n	n
O=C(CCNNC(=O)c1ccncc1)NCc1ccccc1	n	n	8.91µM!	n	n	n
O=C(CN1CCN(S(=O)(=O)c2ccccc2)CC1)Nc1ccccc1C(=O)c1ccccc1	n	n	n	n	n	u
CCCc1[nH]nc2c1C(c1ccncc1)C(C#N)=C(N)O2 (stereo not given)	n	n	n	n	n	14µM
CCN1C(C)=C(C(=O)OC)C(c2ccccc2)N2C(=O)[C@](O)(C(=O)OC)CC(C#N)=C12 (stereo not given in full)	x	n	x	n	x	n[13.5 µM]
Nc1c(C(=O)NCC2CCCO2)sc(=S)n1-c1ccccc1 (stereo not given)	n	u	n	n	n	14µM
COCCCNC(=O)c1ccc(N2CCOCC2)c(NS(=O)(=O)c2ccc(OC)cc2)c1	n	n	n	n	n	u
O=C(COc1ccc(Cl)cc1Cl)OCC(=O)N1CCCc2ccccc21	n	n	n	n	n	n
COc1ccc(N2CCN(C(=O)/C=C/c3ccco3)CC2)cc1	n	n	n	n	n	22µM
CCN1C(=O)C(O)(CC(=O)c2ccccn2)c2ccccc21 (stereo not given)	n	n	n	n	u	u
COC(=O)C(C)NC(=O)C1CCCN1C(=O)CNC(=O)OCc1ccccc1 (stereo not given)	x	n	x	n	x	x
CC(C)CCn1cnc2c(oc3nc4c(cc32)CCCC4)c1=O	n	n	n	n	n	3.2µM
Cc1cc(C)nc(NC=C2C(=O)OC(C)(C)OC2=O)n1	n	n	n	n	n	4µM
O=C(c1ccccc1)[C@@H]1[C@@H](C(=O)c2ccc(F)cc2)[C@@]2(C(=O)Nc3ccccc32)[C@H]2c3ccccc3C=CN12	x	n	n	-30.9	u	11.2µM
CCOC(=O)c1cnc(-n2nc(C)cc2C)nc1Nc1ccc(N(C)C)cc1	n	n	n	n	n	20µM
Nc1c(C(=O)NCCc2ccc(Cl)cc2)sc2ccc(S(=O)(=O)N3CCCCC3)cc12	n	n	u	n	n	n
COc1cccc(-n2cnnn2)c1	n	n	n	n	n	n
O=c1oc(Nc2ccccc2F)nc2ccccc12	x	n	n	n	u	20µM
CC(=O)OCc1ccco1	n	x	x	x	x	22µM
Cc1cccc(NC(=S)NC2CCCCC2)n1	n	50µM	n	n	n	u
O=S(=O)(NC1CCCCC1)c1ccc(N2CCOCC2)nc1	n	n	n	n	n[7.67 µM]	x
CC1CCN(CCCNC(=O)C2CCC(CNS(=O)(=O)c3ccccc3)CC2)CC1 (stereo not given)	x	n	x	x	x	x
CC(=O)c1cccc(OCc2cc(C(=O)N(C)Cc3ccc(C)o3)no2)c1	x	25µM	x	n	x	x
COc1cccc(CNC(=O)CCC2CCCN(C(=O)c3cccnc3SC)C2)c1 (stereo not given)	x	n	x	x	x	x
CCCCCCCCCCCC1=C(O)C(=O)C=C(O)C1=O	n	n	20µM!	n	x	24µM
COc1ccc2c(c1)C(=O)[C@@H](OC(=O)Nc1ccc(C)c(Br)c1)[C@H](c1ccc(OC)c(Br)c1)O2	n	n	u	n	x	n
